# Experimental data: the supplement of paper PMC10498489
# Screen size: about 2,300 compounds; about 330 (14%) showed activity. The list is a sample of the results. Values without a mark were called inactive.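 How the source made its calls: active = median modified Z-score above 1.96; inactive = 1.96 or below.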
# Test system: HepG2 Srxn1-GFP reporter cells (+30 nM CDDO-Me)
# Test: Srxn1-GFP intensity median modified Z-score relative to plate median; higher = stronger NRF2 / oxidative stress reporter activation, active = hit call of the paper
# Details: 10 µM; exposure time: 24h
# Summary of the method: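 Compound at 10 μM was applied with an NRF2 activator at 30 nM to HepG2 Srxn1-GFP BAC reporter cells for 24 h, in DMSO at no more than 0.1%, using three replicate 96-well plates seeded at 20,000 cells per well. Fixed, Hoechst-stained cells were imaged confocally and cytoplasmic GFP was scored for each cell, with images under 100 cells left out. The figure reported is the replicate median of the per-plate modified Z-score of GFP intensity. Scaling relied on 1.4826 × median absolute deviation.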
row,SMILES,Srxn1-GFP intensity median modified Z-score
1,CCNC1(c2cccs2)CCCCC1=O (centres undefined) [euspeclibcmpd629],-0.153
2,O=C1NC(=O)C(=O)C(=O)N1 [euspeclibcmpd1767],0.258
3,NC(=O)C[S@@+]([O-])C(c1ccccc1)c1ccccc1 [euspeclibcmpd2097],0.795
4,O=c1[nH]c(=O)n(Cl)c(=O)n1Cl [euspeclibcmpd2375],0.319
5,c1cncc(C2CCCCN2)c1 (centres undefined) [euspeclibcmpd1406],0.116
6,COc1ccc2c(c1)[C@]13CCCC[C@@H]1[C@H](C2)N(C)CC3 [euspeclibcmpd87],0.145
7,CC(=O)O[C@@H]1CC2C(C)(C)C(=O)C=C[C@]2(C)C2CC[C@]3(C)C(=CC(=O)O[C@H]3c3ccoc3)[C@@]21C (some centres undefined) [euspeclibcmpd1551],38.8 (active)
8,CC(=O)OC1CC(OC(C)=O)C2(C)C(CC(OC(C)=O)C3(C)C2CCC2(C)C(c4ccoc4)C(=O)C4OC423)C1(C)C (centres undefined) [euspeclibcmpd1943],1.55
9,CC1(C)C(=O)C=C[C@@]2(C)C1C[C@@H](O)[C@]1(C)C2CC[C@@]2(C)[C@H](c3ccoc3)OC(=O)C3O[C@]321 (some centres undefined) [euspeclibcmpd1629],32.4 (active)
10,CC1(C)C2CC(=O)[C@]3(C)C(CC[C@@]4(C)[C@H](c5ccoc5)OC(=O)C5OC543)[C@@]2(C)[C@@H](O)C[C@H]1O (some centres undefined) [euspeclibcmpd1573],-0.392
11,COC(=O)C1CC(OC(C)=O)C(=O)C2C1(C)CCC1C(=O)OC(c3ccoc3)CC12C (centres undefined) [euspeclibcmpd1949],-0.455
12,CC1(C)C(=O)C2O[C@@H]2[C@@]2(C)C1C[C@@H](O)[C@]1(C)C2CC[C@@]2(C)[C@H](c3ccoc3)OC(=O)C3OC321 (some centres undefined) [euspeclibcmpd1634],0.977
13,CC(CC(C(N)=O)(c1ccccc1)c1ccccc1)N(C)C (centres undefined) [euspeclibcmpd819],-0.42
14,C[N+]12CC[C@@]34c5ccccc5N5C(=O)CC6OCC=C(C1)[C@H](CC32)[C@@H]6C54 (some centres undefined) [euspeclibcmpd1705],-0.091
15,COc1cc2c(cc1O)CCNC2C (centres undefined) [euspeclibcmpd1467],-0.387
16,CCOP(=S)(OCC)Oc1ccc2c(C)c(Cl)c(=O)oc2c1 [euspeclibcmpd1023],1.02
17,C[C@H]1O[C@H](O[C@H]2[C@H](O)[C@@H](O)[C@@H](O)[C@H](O)[C@@H]2O)[C@@H](N)C[C@@H]1N=C(N)C(=O)O [euspeclibcmpd1430],-0.17

row,SMILES,Srxn1-GFP intensity median modified Z-score
1,NCCc1cc(O)c(O)cc1O [euspeclibcmpd220],-0.288
2,CC[C@H]1C[N@]2CCC1C[C@@H]2[C@@H](O)c1ccnc2ccc(OC)cc12 [euspeclibcmpd2090],0.772
3,C[C@]12CCC3[C@@H](CC[C@@]45OC4C(=O)C(C#N)C[C@]35C)[C@H]1CC[C@@H]2O (some centres undefined) [euspeclibcmpd687],-0.339
4,CCC(C)[C@H]1O[C@]2(C=C[C@@H]1C)C[C@@H]1C[C@@H](C/C=C(\C)[C@@H](OC3C[C@H](OC)C(O[C@H]4C[C@H](OC)[C@@H](O)[C@H](C)O4)[C@H](C)O3)[C@@H](C)/C=C/C=C3\CO[C@@H]4[C@H](O)C(C)=CC(C(=O)O1)[C@]34O)O2 (some centres undefined) [euspeclibcmpd1285],16.3 (active)
5,CC(C)(O)C(Cl)(Cl)Cl [euspeclibcmpd1104],-0.138
6,C=C[C@H]1C[N@]2CC[C@H]1C[C@@H]2[C@@H](OC(=O)OCC)c1ccnc2ccc(OC)cc12 [euspeclibcmpd1022],-0.0707
7,CC=C(C)C(=O)O[C@H]1CC[C@@]2(C)[C@@H]3CC[C@H]4[C@]5(O)C[C@H](O)[C@@]6(O)[C@@H](CN7C[C@@H](C)CC[C@H]7[C@@]6(C)O)[C@]5(O)C[C@@]42O[C@]13O [euspeclibcmpd1469],0.0522
8,Nc1[nH]c(=O)n2c1C2 [euspeclibcmpd933],0.164
9,CS(=N)(=O)CCC(N)C(=O)O (centres undefined) [euspeclibcmpd1752],-0.455
10,CC1OC(OC2C(O)CC(OC3C(O)CC(OC4CCC5(C)C(CCC6C5CCC5(C)C(c7coc(O)c7)C(O)CC65O)C4)OC3C)OC2C)CC(O)C1O (centres undefined) [euspeclibcmpd1936],2.78 (active)
11,CO[C@H]1[C@H](O)[C@@H](O[C@H]2CC[C@]3(C=O)C4CC[C@]5(C)C(c6coc(O)c6)CC[C@]5(O)C4CC[C@@H]3C2)O[C@@H](C)[C@@H]1O (some centres undefined) [euspeclibcmpd2165],3.39 (active)
12,C[C@H]1O[C@@H](O[C@H]2[C@@H](O)C[C@H](O[C@H]3[C@@H](O)C[C@H](O[C@H]4CC[C@]5(C)C6CC[C@]7(C)C(c8coc(O)c8)CC[C@]7(O)C6CC[C@@H]5C4)O[C@@H]3C)O[C@@H]2C)C[C@H](O)[C@@H]1O (some centres undefined) [euspeclibcmpd95],-1.81
13,CC1OC(OC2C=C3CCC4C(CCC5(C)C(c6ccc(=O)oc6)CCC45O)C3(C)CC2)C(O)C(O)C1O (centres undefined) [euspeclibcmpd1931],2.81 (active)
14,C[C@@H]1O[C@@H](O[C@H]2CC[C@]3(C=O)C4CC[C@]5(C)C(c6coc(O)c6)CC[C@]5(O)C4CC[C@]3(O)C2)[C@H](O)[C@H](O)[C@H]1O (some centres undefined) [euspeclibcmpd1374],7.48 (active)
15,C[C@@H]1O[C@@H](O[C@H]2C[C@@H](O)[C@]3(CO)C4C(CC[C@]3(O)C2)[C@@]2(O)CCC(c3coc(O)c3)[C@@]2(C)C[C@H]4O)[C@H](O)[C@H](O)[C@H]1O (some centres undefined) [euspeclibcmpd1207],-1.16
16,C[C@@]12C(c3coc(O)c3)CC[C@]1(O)C1CC[C@@H]3C[C@@H](O)CC[C@]3(C)C1C[C@H]2O (some centres undefined) [euspeclibcmpd2259],-0.638
17,C[C@H]1O[C@@H](O[C@H]2[C@@H](O)C[C@H](O[C@H]3[C@@H](O)C[C@H](O[C@H]4CC[C@]5(C)C6C[C@@H](O)[C@]7(C)C(c8coc(O)c8)CC[C@]7(O)C6CC[C@@H]5C4)O[C@@H]3C)O[C@@H]2C)C[C@H](O)[C@@H]1O (some centres undefined) [euspeclibcmpd96],-1.88
